From the supplement of paper PMC10646978
± gives the standard deviation.

Key:
Conditions in all cases: modulator concentration 10 µM
[1] = system: RAW-Dual (murine macrophage reporter line); test: NF-kB reporter (SEAP) activity fold change vs agonist alone; higher = enhanced NF-kB activity
Procedure, shortened: (§1)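 Overnight stimulation with a PRR agonist followed pre-incubation for 1 hour at 37 °C with compound at 10 μM final. This was done in RAW-Dual murine macrophage reporter cells seeded at 50 000 per well in 384-well plates. NF-κB (SEAP, QUANTI-Blue absorbance at 620 nm) and IRF (Lucia luciferase, QUANTI-Luc luminescence) were read from the supernatant. Each reporter's fold change relative to the mean agonist-only control on the same plate was averaged over replicate plates.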

[2] = system: RAW-Dual (murine macrophage reporter line); test: IRF reporter (Lucia luciferase) activity fold change vs agonist alone; higher = enhanced IRF activity
Procedure, shortened: as §1

[3] = system: RAW-Dual (murine macrophage reporter line); test: viability score (confluency relative to resting cells, overnight) (fraction); higher = more viable, active = viable (0.7 or more)
Procedure, shortened: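 In 384-well plates, RAW-Dual macrophages received compound at a final 10 μM overnight. Two confluency masks were then made with IncuCyte software from IncuCyte images of all imaged wells. The viability score is defined as confluency relative to resting cells. Passing the cutoff required both masks to lie above 70% of resting cells.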

[4] = agonist: CpG ODN 1826 0.5 ug/mL

SMILES	NF-kB reporter [1, 4]	NF-kB reporter ([1]; agonist: LPS 0.1 ug/mL)	NF-kB reporter ([1]; agonist: MPLA […])	IRF reporter ([2]; agonist: 3'3'-cGAMP 10 ug/mL)	IRF reporter ([2]; agonist: LPS 0.1 ug/mL)	IRF reporter ([2]; agonist: MPLA […])	viability score [3]
CC(C)(C)C1=CC2(C=C(C(C)(C)C)C1=O)Nc1cccc3cccc(c13)N2	0.874 ± 0.12	1.08 ± 0.062	0.96 ± 0.075	0.754 ± 0.037	1.17 ± 0.11	0.942 ± 0.078	1.01 (active)
COc1cccc2c1C(=O)c1c(O)c3c(c(O)c1C2=O)C[C@@](O)(C(C)=O)C[C@@H]3O[C@H]1C[C@H](N)[C@H](O)[C@H](C)O1 [Prestw-487]	0.0705 ± 0.0054	0.0667 ± 0.019	0.095 ± 0.0092	0.0214 ± 0.0026	0.024 ± 0.0063	0.0245 ± 0.0067	0.325 (inactive)
Cc1nc(Nc2ncc(C(=O)Nc3c(C)cccc3Cl)s2)cc(N2CCN(CCO)CC2)n1.Cl	0.802 ± 0.035	1.01 ± 0.12	1.06 ± 0.067	0.976 ± 0.048	1.22 ± 0.28	1.34 ± 0.45	1 (active)
O=C(NC1CCN(c2ccc(C(F)(F)F)cn2)C1)c1nc2ccccc2s1 (stereo not drawn)	1.09 ± 0.056	1.05 ± 0.088	0.909 ± 0.081	0.953 ± 0.049	1.27 ± 0.076	1.11 ± 0.28	0.983 (active)
O=C(COc1ccccc1)N1CCCC1Cn1nccn1 (stereo not drawn)	0.962 ± 0.09	0.951 ± 0.077	0.923 ± 0.1	0.904 ± 0.049	1.17 ± 0.1	1.06 ± 0.25	0.975 (active)
COc1c(C)c2c(c(O)c1C/C=C(\C)CCC(=O)OCCN1CCOCC1)C(=O)OC2	0.66 ± 0.12	0.222 ± 0.02	0.517 ± 0.047	0.608 ± 0.049	1.28 ± 0.13	1.24 ± 0.13	0.813 (active)
CCOC(=O)N1CCN(C(=O)CSc2nnc(-c3cccc(Cl)c3)o2)CC1	0.846 ± 0.18	0.96 ± 0.065	0.974 ± 0.057	0.769 ± 0.03	1.29 ± 0.1	1.04 ± 0.11	0.95 (active)
CC(=O)Nc1nc(C2CC2)cc(-c2ccco2)c1C#N	1.38 ± 0.23	1.09 ± 0.09	1.02 ± 0.08	0.937 ± 0.026	1.16 ± 0.12	1.17 ± 0.12	1 (active)
COc1cc2ncnc(Nc3ccc(F)c(Cl)c3)c2cc1NC(=O)/C=C/CN1CCCCC1	0.666 ± 0.32	0.936 ± 0.083	0.989 ± 0.081	0.486 ± 0.026	0.958 ± 0.2	0.861 ± 0.22	0.988 (active)
CCOC(=O)C1=C(C)NC(C)=C(C(=O)OCC)C1c1ccc(Cl)cc1	0.3 ± 0.023	0.27 ± 0.019	0.748 ± 0.026	0.743 ± 0.061	0.636 ± 0.084	1.67 ± 0.2	0.187 (inactive)
CC1(C)CCCC2=C1CC1C(=O)NC(=O)C1C2 (stereo not drawn)	0.88 ± 0.079	0.977 ± 0.076	0.948 ± 0.14	0.953 ± 0.085	1.16 ± 0.2	1.32 ± 0.33	1.03 (active)
COc1cccc(CCNC(=O)CC2CSc3nc4c(c(=O)n32)CCCC4)c1 (stereo not drawn)	1.22 ± 0.069	1.07 ± 0.083	1.05 ± 0.096	0.886 ± 0.034	1.06 ± 0.052	1.13 ± 0.11	0.996 (active)
CCC1OC(=O)C(C)C(OC2CC(C)(OC)C(O)C(C)O2)C(C)C(OC2OC(C)CC(N(C)C)C2O)C(C)(O)CC(C)CN(C)C(C)C(O)C1(C)O (stereo not drawn)	0.593 ± 0.046	1.1 ± 0.07	1.19 ± 0.029	0.727 ± 0.058	0.948 ± 0.11	0.952 ± 0.088	0.998 (active)
O=C(c1ccc(F)cc1)C1CCN(CCn2c(=O)[nH]c3ccccc3c2=O)CC1	0.477 ± 0.028	0.956 ± 0.1	1.34 ± 0.072	1.47 ± 0.068	1.21 ± 0.19	1.45 ± 0.34	0.314 (inactive)
